Most compounds without a hit are left out; they make up all but 14% or so of the library.
HSD17B inhib = blocks hydroxysteroid 17-beta dehydrogenase activity | Q99714 | recombinant HSD17B10, NADH fluorescence kinetic | Potency, µM (highest dose often 57.1 µM), most hits filed as inhibitors | 75,000 tested, 7.6% active;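 further: the protocol describes HADH2 (HSD17B10) and not the HSD17B4 of the title; nearly all actives have a fitted effect of over 70% in size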
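20 nM HADH2, pH 9.0 Tris/Tween; cpd preinc 15 min RT; start w/ 1 mM NAD+ + 90 uM b-hydroxybutyryl-CoA; kinetic fluor ex360/em450 q30s x 4 min; delta last-first.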
AID923 = qHTS Assay for Allosteric/Competitive Inhibitors of Caspase-1: Spectroscopic Profiling in AFC Spectral Region; compound fluorescence, AFC spectral region (405/520 nm); Potency, µM (top dose mostly 57.5 µM), most hits filed as activators; 75,000 tested, 1.1% active; AID 923, 2007
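Compound autofluorescence profiled at 405 nm ex/520 nm em during kinetic caspase 1 run (50 nM enzyme, 5 uM Ac-WEHD-AFC, HEPES pH 7.5, 10 mM DTT). Titration up to 57 uM; baseline from regression intercept, normalized to AFC standard curve.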
HADH2 inhib = inhibitors of human HADH2 dehydrogenase | 73,000 tested, 3.4% active | Q99714 | Potency, µM (highest dose often 57.1 µM), most hits filed as inhibitors | recombinant HADH2, NADH fluorescence, beta-hydroxybutyryl-CoA | AID 886; further: nearly all actives have a fitted effect of over 60% in size
Target sequence (Q99714 whole entry, looked up, one chain of several): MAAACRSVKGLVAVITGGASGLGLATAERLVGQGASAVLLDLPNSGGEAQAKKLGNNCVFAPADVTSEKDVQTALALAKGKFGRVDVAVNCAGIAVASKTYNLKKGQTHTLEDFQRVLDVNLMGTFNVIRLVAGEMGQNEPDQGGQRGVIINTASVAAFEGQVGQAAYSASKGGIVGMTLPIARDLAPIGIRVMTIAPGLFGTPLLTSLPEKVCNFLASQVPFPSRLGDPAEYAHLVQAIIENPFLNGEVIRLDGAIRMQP
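E. coli-expressed His-tagged HADH2 tested at 20 nM in alkaline Tris buffer (pH 9.0); oxidation of 90 uM beta-hydroxybutyryl-CoA with 1 mM NAD+ tracked fluorimetrically for 4 min.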
4MU fluor = 4-MU region autofluorescence. compound autofluorescence, 340/450 nm, 4-MU equivalents; hits give high values. max dye-equivalent concentration, M. 59,000 tested, 11% active; in the data active means max dye-equivalent concentration above about 10 nM; inconclusive means mostly about 1.1 nM to 9.6 nM
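Compounds in 100 mM Tris, pH 8.0, incubated 15 min at room temperature, then fluorescence read at 340 nm excitation/450 nm emission. Signal converted to 4-MU dye-equivalent concentration using an on-plate six-point 4-MU standard curve.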
CRE-bla Fsk = CRE-bla signaling modulation under forskolin stimulation; CHO CRE-bla reporter (cAMP response element driving beta-lactamase), forskolin EC10, beta-lactamase ratio; Potency, µM (titrated, usually from 38.2 µM), most hits filed as activators; 71,000 tested, 2.5% active; AID 662; active means well fitted activation curve with a large enough effect in the signal ratio, with a control signal flat, not every such curve was filed as active; inconclusive means small, poorly fitted or top-dose-only effect, or effect the other way, or a change in a side signal; the % refers to the signal ratio
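Titrated compounds plus EC10 NKH 477 on CHO CRE-bla cells, 3 h, 37 °C. CCF4, 2 h RT. Ratio 460/530 nm → AC50.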
A350 autofl = compound fluoresces in the Alexa 350 spectral region; Compound autofluorescence, 340/450 nm, Alexa 350 dye-equivalents; hits give high values; max dye-equivalent concentration, M; 59,000 tested, 11% active; AID 590; in the data active means max dye-equivalent concentration above about 10 nM; inconclusive means mostly about 1.1 nM to 9.6 nM
CHO tox 24h = CHO cell toxicity at 24 h by ATP luminescence. 120 tested, under 10 active. activity, negative = viability loss, % at 46.1 µM. CRE-bla CHO viability, ATP luminescence, 24 h. shares compounds with CRE-bla Fsk
CHO tox 40h = cytotoxicity in CRE-bla CHO cells at 40 h. shares compounds with CRE-bla Fsk. CRE-bla CHO viability, ATP luminescence, 40 h. Potency, µM, usual class: inhibitors. 120 tested, under 10 active
CRE-luc potent = confirmation of CRE signaling potentiators in HEK293 CREB reporter cells. shares compounds with CRE-bla Fsk. HEK293 CRE-luc2P, NKH477 EC10 potentiation, luminescence, 4 h. Potency, µM (highest dose often 38.3 µM), hits mostly activators. 120 tested, 80% active
Large screens that a line does not name were inactive (follow-up assays come after a bar, where shown). Unless noted, the call rests on the fitted dose curve; in most records, active means well fitted curve in the direction sought with a large enough effect; inconclusive means small, poorly fitted or top-dose-only effect, or another doubt; inactive means no such curve, though single readings can be large; an effect the other way counts as inactive or inconclusive.

Cc1ccc(N)cc1O	none (no result: 4MU fluor, A350 autofl)
O=C(O)C(c1ccccc1)N1CCCC1 (centres undefined)	none
CC(=O)OC1C[C@@]2(C)C(c3ccoc3)OC(=O)C3O[C@@]32[C@]2(C)C(OC(C)=O)CC3C(C)(C)C(OC(C)=O)CC(OC(C)=O)[C@@]3(C)C12 (some centres undefined)	none (no result: HADH2 inhib, 4MU fluor, CRE-bla Fsk, A350 autofl)
O=S(=O)(c1ccc2c(c1)OCCO2)N(Cc1ccc(F)cc1)Cc1nnc(-c2cccs2)o1	CRE-bla Fsk inconclusive, A350 autofl inconclusive
O=C(Nc1ccccc1O)c1cc(S(=O)(=O)N2CCOCC2)ccc1Cl	none | CHO tox 24h inactive | CHO tox 40h inactive | CRE-luc potent 16µM
COc1ccc2c(c1)OCc1c-2oc2cc(OC)ccc12	none (no result: HADH2 inhib, 4MU fluor, CRE-bla Fsk, A350 autofl)
c1ccc(-n2ncc3c(NCc4cccnc4)ncnc32)cc1	HSD17B inhib 25µM, HADH2 inhib inconclusive, CRE-bla Fsk inconclusive (no result: 4MU fluor, A350 autofl)
CCOC(=O)C1=C(CSc2nc3c(cc2C#N)CCC3)OC(N)=C(C#N)C1c1ccccc1 (centres undefined)	4MU fluor inconclusive, A350 autofl 1.26e-08M (no result: HSD17B inhib, AID923, HADH2 inhib, CRE-bla Fsk)
Cn1c(/C(C#N)=C/Nc2ccccn2)nc2ccccc21	4MU fluor inconclusive, A350 autofl 1.5e-08M (no result: HSD17B inhib, AID923, HADH2 inhib, CRE-bla Fsk) | CHO tox 24h inactive | CHO tox 40h inactive | CRE-luc potent 13µM
CCCCC=O	none (no result: 4MU fluor, A350 autofl)
O=C(Nc1cccc(F)c1)N1CCC2(CC1)CCN(C(=O)c1cc(C(F)(F)F)cc(C(F)(F)F)c1)CC2	none
Fc1ccc(CSc2ncnc3c2oc2ccccc23)cc1	CRE-bla Fsk 1µM, A350 autofl inconclusive | CHO tox 24h inactive | CHO tox 40h inactive | CRE-luc potent 7.9µM
CN(C)CCNC(=O)c1cc2cc(Br)ccc2oc1=O	none (no result: 4MU fluor, CRE-bla Fsk, A350 autofl)
O[C@@H](c1cc([C@@]23C[C@H]4CC[C@@H]2C[C@H](C4)C3)nc2c(Cl)cc(Cl)cc12)[C@@H]1CCCCN1	none
COc1ccc(C2=Nn3c(nnc3-c3ccccc3OC)SC2)cc1OC	CRE-bla Fsk 1.3µM | CHO tox 24h inconclusive | CHO tox 40h inactive | CRE-luc potent 0.04µM
COc1ccc(/C(O)=C(\C#N)c2nc3ccccc3n2C)cc1OC	4MU fluor 1.4e-08M, CRE-bla Fsk 5µM, A350 autofl inconclusive | CHO tox 24h inactive | CHO tox 40h inactive | CRE-luc potent 4.5µM
NC12CC3CC(C1)CC(CO)(C3)O2	A350 autofl inconclusive
Cc1noc(C)c1C(=O)N1CCN(CCc2ccccc2)CC1	4MU fluor 1.7e-08M, CRE-bla Fsk inconclusive, A350 autofl 1.9e-08M
O=C(CSc1ncnc2c1oc1ccccc12)c1cccs1	CRE-bla Fsk inconclusive | CHO tox 24h inactive | CHO tox 40h inactive | CRE-luc potent 1.3µM
CCOc1ccc(CC2CC(=O)NC2=O)cc1 (centres undefined)	none (no result: HSD17B inhib, AID923, HADH2 inhib, CRE-bla Fsk)
CN(C)CC(C)(C)CNC(=O)c1ccc(-n2c(=O)c(=O)[nH]c3ccccc32)cc1	none (no result: 4MU fluor, CRE-bla Fsk, A350 autofl)
CC[C@]1(O)C[C@@H]2CN(CCc3c([nH]c4ccccc34)[C@](C(=O)OC)(c3cc4c(cc3OC)N(C)[C@H]3[C@](O)(C(=O)OC)[C@@H](C(=O)OC)[C@@]5(CC)C=CCN6CC[C@@]43[C@@H]65)C2)C1	CRE-bla Fsk 0.25µM (no result: 4MU fluor, A350 autofl) | CHO tox 24h inconclusive | CHO tox 40h inconclusive | CRE-luc potent inactive
O=C(CSc1ncnc2c1oc1ccccc12)Nc1ccc2c(c1)OCCO2	CRE-bla Fsk inconclusive
Cc1ccc(CNC(=O)[C@H]2C[C@@H]2[C@H](NP(=O)(c2ccccc2)c2ccccc2)c2ccccc2)o1	none (no result: 4MU fluor, A350 autofl)
CCn1cnc2scc(-c3ccccc3)c2c1=O	none
Cc1c(C2CCN(CCc3ccccc3)CC2)noc1-c1ccc(Cl)cc1	CRE-bla Fsk inconclusive (no result: 4MU fluor, A350 autofl)
c1ccc2[nH]c(CSc3ncnc4c3oc3ccccc34)nc2c1	CRE-bla Fsk inconclusive | CHO tox 24h inactive | CHO tox 40h inconclusive | CRE-luc potent 0.79µM
COC(=O)c1ccc(CSc2nc3c(cnn3-c3ccc(F)cc3)c(=O)[nH]2)o1	HSD17B inhib inconclusive, HADH2 inhib inconclusive, CRE-bla Fsk 13µM, A350 autofl inconclusive | CHO tox 24h inactive | CHO tox 40h inactive | CRE-luc potent 5µM
COc1cc(-c2nnc3sc(C4CCCCC4)nn23)cc(OC)c1OC	CRE-bla Fsk 1µM | CHO tox 24h inconclusive | CHO tox 40h inconclusive | CRE-luc potent 0.13µM
Cc1nc(SCC(=O)Nc2ccc3c(c2)OCCO3)c2oc3ccccc3c2n1	CRE-bla Fsk 0.25µM | CHO tox 24h inactive | CHO tox 40h inactive | CRE-luc potent 5µM
CCOc1ccc(C2=Nn3c(nnc3-c3ccccc3)SC2)cc1Cl	CRE-bla Fsk 0.079µM | CHO tox 24h inactive | CHO tox 40h inactive | CRE-luc potent 1.6µM
N#Cc1nc(Cc2ccccc2)oc1N1CCN(c2ccccc2)CC1	none
COc1cccc(NC(=O)Nc2cccs2)c1	HSD17B inhib 25µM, HADH2 inhib inconclusive
CSc1nnc2c3ccccc3n(CCc3ccccc3)c2n1	CRE-bla Fsk 0.016µM (no result: 4MU fluor, A350 autofl) | CHO tox 24h inconclusive | CHO tox 40h inconclusive | CRE-luc potent 3.2µM
COc1c(O[C@H]2O[C@@H](CO)[C@@H](O)[C@@H](O)[C@@H]2O)cc2c(c1OC)-c1ccc(SC)c(=O)cc1[C@H](NC(C)=O)CC2	none
O=C(CCCn1c(=S)[nH]c2cc3c(cc2c1=O)OCO3)NC1CC1	HADH2 inhib inconclusive
Cc1nc(SCc2nc3ccccc3[nH]2)c2oc3ccccc3c2n1	HSD17B inhib inconclusive, CRE-bla Fsk 0.016µM | CHO tox 24h inactive | CHO tox 40h inactive | CRE-luc potent 1µM
COc1ccc(-n2c(=O)c(C)nc3cnc(Oc4cccc(Cl)c4)nc32)cc1	CRE-bla Fsk inconclusive
Cc1nnc2c(NC(C)C)nc3ccccc3n12	none (no result: HSD17B inhib, AID923, HADH2 inhib, CRE-bla Fsk)
Cn1nc(C(=O)NCCN2CCOCC2)c2ccccc2c1=O	none
CCc1nc(SCC(=O)Nc2ccc3c(c2)OCCO3)c2oc3ccccc3c2n1	CRE-bla Fsk 0.4µM | CHO tox 24h inconclusive | CHO tox 40h 32µM | CRE-luc potent 4µM
O=C(Nc1cccs1)Nc1ccccc1Cl	HSD17B inhib 25µM, HADH2 inhib inconclusive, CRE-bla Fsk inconclusive
